Test results published in PubChem BioAssay (NCI).
The panel holds about 83,000 compounds, 20% with a hit somewhere; the sample as a whole holds those more often.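 Results are percent growth after 48 hours of single-concentration exposure. 100 means growth as in untreated cells, lower positive values show inhibition; negative values down to -100 show cell death.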 Active and inactive are the calls of the source. Rule for the calls: active = growth percent below 10; inactive = the rest.

Assays:
Assay in all cases: NCI-60 one-dose screen, 48 h (100 = growth as untreated, 0 = no growth, -100 = all killed)
Conditions in all cases: 10 µM unless noted
SK-MEL-2 melanoma = test system: SK-MEL-2 melanoma
EKVX NSCLC = test system: EKVX NSCLC
SN12C renal = test system: SN12C renal
UO-31 renal = test system: UO-31 renal
TK-10 renal = test system: TK-10 renal
ACHN renal = test system: ACHN renal
A498 renal = test system: A498 renal
CCRF-CEM leukemia = test system: CCRF-CEM leukemia
MOLT-4 leukemia = test system: MOLT-4 leukemia
SR leukemia = test system: SR leukemia
RPMI-8226 leukemia = test system: RPMI-8226 leukemia
OVCAR-8 ovarian = test system: OVCAR-8 ovarian
OVCAR-5 ovarian = test system: OVCAR-5 ovarian
OVCAR-4 ovarian = test system: OVCAR-4 ovarian
SK-OV-3 ovarian = test system: SK-OV-3 ovarian
IGROV1 ovarian = test system: IGROV1 ovarian
OVCAR-3 ovarian = test system: OVCAR-3 ovarian
HS 578T breast = test system: HS 578T breast
NCI/ADR-RES ovarian = test system: NCI/ADR-RES ovarian
T-47D breast = test system: T-47D breast

Measured: growth

COc1cc(C2=NN(c3ccccc3)C(c3cccc(Nc4ccnc5cc(C(F)(F)F)ccc45)c3)C2)cc(OC)c1OC (stereo not given)
inactive: SK-MEL-2 melanoma 86.6% | EKVX NSCLC 85.2% | SN12C renal 97.1% | UO-31 renal 61.4% | TK-10 renal 78.2% | ACHN renal 95.2% | A498 renal 89.9% | CCRF-CEM leukemia 84.1% | MOLT-4 leukemia 65.3% | SR leukemia 56.9% | RPMI-8226 leukemia 65.1% | OVCAR-8 ovarian 91.7% | OVCAR-5 ovarian 104% | OVCAR-4 ovarian 91% | SK-OV-3 ovarian 94.7% | IGROV1 ovarian 77.9% | OVCAR-3 ovarian 88.1% | HS 578T breast 99% | NCI/ADR-RES ovarian 80.9% | T-47D breast 76.5%

Cc1ccc(SC2c3ccc(C)cc3Oc3nc(N)c(C#N)c(N)c32)cc1 (stereo not given)
active: CCRF-CEM leukemia 7.82% | MOLT-4 leukemia 7.29% | SR leukemia -11.8%
inactive: SK-MEL-2 melanoma 65.3% | EKVX NSCLC 59.8% | SN12C renal 79.9% | UO-31 renal 48.5% | TK-10 renal 69.3% | ACHN renal 68.1% | A498 renal 106% | RPMI-8226 leukemia 12.8% | OVCAR-8 ovarian 95% | OVCAR-5 ovarian 121% | OVCAR-4 ovarian 74.8% | SK-OV-3 ovarian 102% | IGROV1 ovarian 25.9% | OVCAR-3 ovarian 55.2% | HS 578T breast 96.2% | NCI/ADR-RES ovarian 92.1% | T-47D breast 16.8%

COc1cc(/C=C/C(=O)c2ccc(NC(=O)CSc3nnc(-c4cc(OC)c(OC)c(OC)c4)n3-c3ccccc3)cc2)cc(OC)c1OC
inactive: SK-MEL-2 melanoma 32.1% | EKVX NSCLC 31.3% | SN12C renal 41% | TK-10 renal 45.1% | ACHN renal 17.9% | OVCAR-8 ovarian 10% | OVCAR-5 ovarian 61.4% | OVCAR-4 ovarian 54.8% | SK-OV-3 ovarian 38% | HS 578T breast 83.1% | NCI/ADR-RES ovarian 44.3% | T-47D breast 50.3%
active: UO-31 renal -50.3% | A498 renal -12.1% | CCRF-CEM leukemia 6.02% | MOLT-4 leukemia 5.18% | SR leukemia 2.13% | RPMI-8226 leukemia -13.1% | IGROV1 ovarian 7.57% | OVCAR-3 ovarian -17.8%

O=C1CC23OC(C(O)c4ccccc4N12)C1C(c2ccccc2)=NOC13 (stereo not given)
inactive: SK-MEL-2 melanoma 40.8% | EKVX NSCLC 57.7% | SN12C renal 42.9% | UO-31 renal 45.1% | TK-10 renal 102% | ACHN renal 52.7% | A498 renal 71% | CCRF-CEM leukemia 68.3% | MOLT-4 leukemia 37.2% | SR leukemia 22.2% | RPMI-8226 leukemia 28.5% | OVCAR-8 ovarian 70.4% | OVCAR-5 ovarian 81.2% | OVCAR-4 ovarian 89.7% | SK-OV-3 ovarian 79.9% | IGROV1 ovarian 43.6% | OVCAR-3 ovarian 56.7% | HS 578T breast 52.2% | NCI/ADR-RES ovarian 15.8% | T-47D breast 52.8%

Nc1c(C(=O)Nc2cccc3ccccc23)sc2nc3c(cc12)COCC3
inactive: SK-MEL-2 melanoma 49.1% | EKVX NSCLC 85.1% | SN12C renal 59.9% | UO-31 renal 77% | TK-10 renal 96.4% | ACHN renal 62.5% | A498 renal 54.2% | CCRF-CEM leukemia 23.6% | MOLT-4 leukemia 35% | SR leukemia 22.4% | RPMI-8226 leukemia 59.6% | OVCAR-8 ovarian 57.9% | OVCAR-5 ovarian 87.9% | OVCAR-4 ovarian 73.4% | SK-OV-3 ovarian 38.6% | IGROV1 ovarian 49.1% | OVCAR-3 ovarian 19.8% | HS 578T breast 35.8% | NCI/ADR-RES ovarian 26.8% | T-47D breast 57.1%

COc1ccc2nc(-c3ccc(Cl)cc3)cc(-c3nnc(SCC(=O)Nc4ccc(/C(C)=N\O)cc4)o3)c2c1
inactive: SK-MEL-2 melanoma 63.8% | EKVX NSCLC 35.4% | UO-31 renal 77.8% | TK-10 renal 79.4% | ACHN renal 65.6% | A498 renal 64% | CCRF-CEM leukemia 31.1% | MOLT-4 leukemia 12.4% | RPMI-8226 leukemia 18.4% | OVCAR-5 ovarian 81.1% | SK-OV-3 ovarian 87.5% | IGROV1 ovarian 60.2% | OVCAR-3 ovarian 36.8% | HS 578T breast 64.8% | T-47D breast 41.7%
active: SN12C renal -7.09% | SR leukemia 6.61% | OVCAR-8 ovarian 0.357% | OVCAR-4 ovarian -56.1% | NCI/ADR-RES ovarian 1.11%

COc1cc2nc3c(=O)n(CCN(C)C)cnn3c(=O)c2cc1OC
inactive: SK-MEL-2 melanoma 101% | EKVX NSCLC 95.7% | SN12C renal 104% | UO-31 renal 89.6% | TK-10 renal 103% | ACHN renal 105% | A498 renal 92.7% | CCRF-CEM leukemia 146% | MOLT-4 leukemia 104% | SR leukemia 105% | RPMI-8226 leukemia 121% | OVCAR-8 ovarian 111% | OVCAR-5 ovarian 99% | OVCAR-4 ovarian 101% | SK-OV-3 ovarian 104% | IGROV1 ovarian 100% | OVCAR-3 ovarian 103% | HS 578T breast 92.8% | NCI/ADR-RES ovarian 98.3% | T-47D breast 112%

O=C1CS/C(=N/c2nnc(-c3ccc(O)cc3)s2)N1
inactive: SK-MEL-2 melanoma 108% | EKVX NSCLC 92.7% | SN12C renal 101% | UO-31 renal 93.5% | TK-10 renal 115% | ACHN renal 103% | A498 renal 108% | CCRF-CEM leukemia 97% | MOLT-4 leukemia 80.5% | SR leukemia 93.1% | RPMI-8226 leukemia 101% | OVCAR-8 ovarian 109% | OVCAR-5 ovarian 103% | OVCAR-4 ovarian 110% | SK-OV-3 ovarian 82% | IGROV1 ovarian 107% | OVCAR-3 ovarian 107% | HS 578T breast 95.4% | NCI/ADR-RES ovarian 99.3% | T-47D breast 75.3%

CCCCc1nc(Cl)c(C2CC(c3ccc(Cl)cc3)=NN2c2cc(Cl)cc(Cl)c2)[nH]1 (stereo not given)
inactive: SK-MEL-2 melanoma 96% | EKVX NSCLC 57.8% | SN12C renal 45.4% | UO-31 renal 52.7% | TK-10 renal 94.2% | ACHN renal 14.2% | A498 renal 84% | CCRF-CEM leukemia 51.6% | MOLT-4 leukemia 24.6% | SR leukemia 61.8% | RPMI-8226 leukemia 90.9% | OVCAR-8 ovarian 68.5% | OVCAR-5 ovarian 94.2% | OVCAR-4 ovarian 63.5% | SK-OV-3 ovarian 92.4% | IGROV1 ovarian 71.1% | OVCAR-3 ovarian 65.9% | HS 578T breast 59.6% | NCI/ADR-RES ovarian 78.8% | T-47D breast 75%

O=c1[nH]nc(-c2ccc(Br)cc2)c2sc(NC(=S)Nc3ccc(Cl)cc3)nc12
inactive: SK-MEL-2 melanoma 101% | EKVX NSCLC 89.8% | SN12C renal 109% | UO-31 renal 89.2% | TK-10 renal 123% | ACHN renal 102% | A498 renal 100% | CCRF-CEM leukemia 98.4% | MOLT-4 leukemia 105% | SR leukemia 106% | RPMI-8226 leukemia 101% | OVCAR-8 ovarian 95.4% | OVCAR-5 ovarian 97.3% | OVCAR-4 ovarian 91.5% | SK-OV-3 ovarian 96.9% | IGROV1 ovarian 81.1% | OVCAR-3 ovarian 104% | NCI/ADR-RES ovarian 80% | T-47D breast 85.9%
active: HS 578T breast -1.82%

CS(=O)(=O)O[C@@H]1C(=O)N(c2cc3c4ccccc4ccc3c3ccccc23)[C@H]1c1ccc(F)cn1
inactive: SK-MEL-2 melanoma 14.4% | EKVX NSCLC 47.1% | SN12C renal 40.6% | UO-31 renal 46.9% | TK-10 renal 81.7% | ACHN renal 52% | A498 renal 14.6% | CCRF-CEM leukemia 10.4% | MOLT-4 leukemia 24.3% | SR leukemia 11.4% | RPMI-8226 leukemia 19.8% | OVCAR-8 ovarian 27.4% | OVCAR-5 ovarian 58.3% | OVCAR-4 ovarian 66.5% | SK-OV-3 ovarian 41.7% | IGROV1 ovarian 51.7% | NCI/ADR-RES ovarian 20.2% | T-47D breast 32.5%
active: OVCAR-3 ovarian -12.7% | HS 578T breast 7.01%

C=C1C(=O)O[C@H]2[C@H]1CC/C(COC(=O)c1c[nH]c3ccccc13)=C\CC[C@@]1(C)O[C@@H]21
inactive: SK-OV-3 ovarian 68.9%
active: SK-MEL-2 melanoma -41.3% | EKVX NSCLC -73.3% | SN12C renal -46.5% | UO-31 renal -97.6% | TK-10 renal -87% | ACHN renal -77.8% | A498 renal -96.3% | CCRF-CEM leukemia -0.836% | MOLT-4 leukemia -1.78% | SR leukemia -9.87% | RPMI-8226 leukemia -27.4% | OVCAR-8 ovarian 5% | OVCAR-5 ovarian -25.3% | OVCAR-4 ovarian -90.6% | IGROV1 ovarian -56.2% | OVCAR-3 ovarian -94.2% | HS 578T breast 3.21% | NCI/ADR-RES ovarian -4.86% | T-47D breast -49.2%

OCCNc1nc(NCCO)nc(Nc2ccc(C3=NN(c4ccc(Cl)cc4)C(c4ccc(Cl)cc4)C3)cc2)n1 (stereo not given)
inactive: SK-MEL-2 melanoma 52% | EKVX NSCLC 65% | SN12C renal 80.1% | UO-31 renal 45.5% | TK-10 renal 87.6% | ACHN renal 51.1% | A498 renal 85.7% | CCRF-CEM leukemia 25.1% | MOLT-4 leukemia 29.4% | SR leukemia 25.5% | RPMI-8226 leukemia 27.7% | OVCAR-8 ovarian 65.3% | OVCAR-5 ovarian 110% | OVCAR-4 ovarian 65.6% | SK-OV-3 ovarian 84.1% | IGROV1 ovarian 78.9% | OVCAR-3 ovarian 40.7% | HS 578T breast 62% | NCI/ADR-RES ovarian 73.8% | T-47D breast 55.8%

CN(C)[C@@H]1C(=O)C(C(N)=O)=C(O)[C@@]2(O)C(=O)C3=C(O)c4c(O)cc(CN5CCc6ccccc6C5)c(Cl)c4C[C@H]3C[C@@H]12
active: SK-MEL-2 melanoma -90.6% | EKVX NSCLC -90.3% | SN12C renal -73% | UO-31 renal -95.5% | TK-10 renal -84.3% | ACHN renal -76.1% | A498 renal -89.2% | CCRF-CEM leukemia -40.7% | MOLT-4 leukemia -67.9% | SR leukemia -50.7% | RPMI-8226 leukemia -46.2% | OVCAR-8 ovarian -80.9% | OVCAR-5 ovarian -87.1% | OVCAR-4 ovarian -44.5% | SK-OV-3 ovarian -93.3% | IGROV1 ovarian -73.2% | OVCAR-3 ovarian -83.3% | HS 578T breast -57.7% | NCI/ADR-RES ovarian -83.7% | T-47D breast -41.4%

c1cc(CNC23CC4CC(CC(C4)C2)C3)cc(C[N+](Cc2cccc(CNC34CC5CC(CC(C5)C3)C4)c2)(Cc2cccc(CNC34CC5CC(CC(C5)C3)C4)c2)Cc2cccc(CNC34CC5CC(CC(C5)C3)C4)c2)c1 (stereo not given)
inactive: SK-MEL-2 melanoma 31.8% [42 µM] | EKVX NSCLC 30.7% [42 µM] | TK-10 renal 27.1% [42 µM] | A498 renal 50.1% [42 µM] | OVCAR-4 ovarian 29.5% [42 µM] | SK-OV-3 ovarian 61.9% [42 µM] | IGROV1 ovarian 10.9% [42 µM] | HS 578T breast 58.2% [42 µM] | NCI/ADR-RES ovarian 21.5% [42 µM] | T-47D breast 24% [42 µM]
active: SN12C renal 7.96% [42 µM] | UO-31 renal -8.13% [42 µM] | ACHN renal -9.81% [42 µM] | CCRF-CEM leukemia 3.92% [42 µM] | MOLT-4 leukemia -21.9% [42 µM] | SR leukemia 9.46% [42 µM] | RPMI-8226 leukemia -11.6% [42 µM] | OVCAR-8 ovarian 7.24% [42 µM] | OVCAR-5 ovarian 7.78% [42 µM] | OVCAR-3 ovarian -26.9% [42 µM]
